Reference: PubChem BioAssay (EPA / NIEHS)
Active and inactive are the calls of the source. Rule for the calls: active = hit-call score of the fitted dose curve at least 0.9, where 1 is the maximum; inactive = score below 0.9.

What follows are compounds tested on Protein phosphatase 2A (PPP2R4), PTPA (gene 5524) (assay: LTEA_HepaRG_PPP2R4: Life Technologies and Expression Analysis (LTEA) Assay for Protein phosphatase 2A (PPP2R4) using HepaRG (AID 2283522)). Conditions: mRNA level, 48 h; actives raise or lower the signal.
Procedure: LTEA_HepaRG is a cell based, multiplexed-readout assay that uses HepaRG, a human liver cell line, with measurements taken at 48 hours after chemical dosing on a 96-well plate.LTEA_HepaRG_PPP2R4 is one of 102 assay component(s) measured in the LTEA HepaRG cell culture assay. It is a marker of Cell proliferation, survival, death.Data from the assay component LTEA_HepaRG_PPP2R4 was analyzed into 1 endpoint. This assay endpoint, LTEA_HepaRG_PPP2R4, was analyzed with bidirectional fitting relative to DMSO as the negative control and baseline of activity. Using a type of inducible reporter, measures of mRNA induction for gain or loss-of-signal activity can be used to understand regulation of transcription factor activity. To generalize the intended target to other relatable targets, this assay endpoint is annotated to the phosphatase intended target family, where the subfamily is serine/threonine phosphatase.
A total of 1060 chemcials from the ToxCast library were tested in eight-point concentration-response experiments. Cell culture and cytotoxicity assays were conducted at Thermo Fisher Scientific's Custom Services facility (Madison, WI). A single lot of human HepaRG cells (Thermo Fisher Scientific, Frederick, MD) was used for the cell culture experiments. 96-well format collagen type I coated plates of human HepaRG cells were prepared using established methods. Briefly, cryopreserved HepaRG cells were thawed, plated at a density of approximately 100,000 cells/well in HepaRG Thaw, Plate, and General Purpose media (HPRG770, Thermo Fisher Scientific), and incubated for 48 hours. 0.5% DMSO was selected as vehicle control to balance the requisite need of DMSO in HepaRG cultures to maintain differentiation (for example, baseline metabolism, proportions of hepatocytes vs. cholangiocytes), while enabling further hepatic receptor pathway activation (for example, PXR and CAR) in response to chemical exposure. 48 hours after plating, the culture medium was replaced with HepaRG Serum-Free Incudtion Media. Cells were exposed to each test chemical in duplicate and maintained in CO2 incubators for another 48 hours. Chemical plates were thawed to room temperature and 200x concentrations of treatment groups were prepared. 8-point conentration-reponse curves were made with the highest exposure at 100 uM, followed by half-log dilutions, all in 0.5% DMSO. Each test plate contained variouse controls, induction positive controls (1mM phenobarbital), cytotoxicity positive controls ([…] aflatoxin B1), vehicle controls (0.5% DMSO), and total lysis controls (0.5% DMSO). Cell morphology images were taken using an Essen IncuCyte FLR automated microscope, with six 96-well plates imaged in about 24 minutes. Images were captured and exported and JPEG files. Spent culture media was transfered to black-well plates for the LDH assay, and remaining media was sorted at -80 C for later use. Cells were treated with RLT buffer and frozen until shipped for gene expression analysis. Total RNA was isolated from the cell suspension in 75 uL of Buffer RLT (Qiagen, Germantown, MD 20874) by Quintiles/Expression Analysis (Durham, NC) using a custom isolation procedure. Total RNA from each plate well was transferred to a preamplification plate. Fluidigm's 96.96 Dynamic ArrayTM (Fluidigm, Amsterdam, the Netherlands) technology was used for gene expression analyses by quantitative reverse transcription polymerase chain reaction (qRT-PCR, performed by Quintiles/Expression Analysis, Durham, NC)89. Standard TaqManTM Assays (Applied Biosystems/ThermoFisher Scientific, Foster City, CA) were used to assess the expression of 93 genes selected based on their selectivity and sensitivity to important hepatic receptors known to be modulated by environmental chemicals; importance in human hepatocyte functionality; and hepatotoxicity. […]

Compound	outcome	AC50
CCC(C)c1ccccc1O (stereo not given)	inactive	–
O=C1NS(=O)(=O)c2ccccc21	inactive	–
N=C(N)c1ccc(OCCCCCOc2ccc(C(=N)N)cc2)cc1	–	28.4 µM (active)
CN(C)CCOC(c1ccccc1)c1ccccc1	inactive	–
O=C(CCCN1CCC(O)(c2ccc(Cl)cc2)CC1)c1ccc(F)cc1	inactive	–
CCCCC=O	inactive	–
O=C(c1ccccc1)c1ccccc1	inactive	–
CCCCc1oc2ccccc2c1C(=O)c1cc(I)c(OCCN(CC)CC)c(I)c1	inactive	–
CN(Cc1cnc2nc(N)nc(N)c2n1)c1ccc(C(=O)N[C@@H](CCC(=O)O)C(=O)O)cc1	inactive	–
CCCCCCCCCCCCCCC	inactive	–
CC(=O)Nc1ccc(O)cc1	inactive	–
Cc1[nH]nc2c1N=C(c1ccccc1Cl)c1cc([N+](=O)[O-])ccc1N2	inactive	–
OCC(CO)(CBr)CBr	inactive	–
CS(=O)(=O)c1ccc([C@@H](CC2CCCC2)C(=O)Nc2cnccn2)cc1Cl	–	50 µM (active)
CCCCC(CC)C(=O)O (stereo not given)	inactive	–
